Screening data as filed in PubChem BioAssay.
HT1080NT lethal – qHTS for induction of synthetic lethality in tumor cells producing 2HG: qHTS for the HT-1080-NT fibrosarcoma cell line; AID 686970, 2013; 360,000 compounds, 1.6% hits; Potency, µM (top dose mostly 46.1 µM), for the others: top-dose activity, negative = less viability, actives largely listed as cytotoxic; HT-1080-NT fibrosarcoma viability, CellTiter-Glo ATP luminescence, 48 h;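 also: NT is the 2HG producing partner of a matched IDH1 knockdown line; 0% = DMSO-treated cells and -100% = media-only wells without cells; nearly all actives have a fitted effect of over 55% in size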
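Read-out is CellTiter-Glo luminescence after 10 minutes at room temperature, following 48 hours' compound treatment of HT-1080-NT cells (750 cells/well, RPMI, 5% FBS, 37 degrees C).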
KB-V1 MDR tox – qHTS assay for MDR1-selective chemotherapeutics: Primary screen using the drug-selected MDR subline cells KB-V1. 400,000 compounds, 3.4% hits. AID 1347076, 2019. KB-V1 MDR cells viability, CellTiter-Glo, 72 h. Potency, µM (series often up to 46.1 µM), usual class: cytotoxic; also: % is scaled to controls: 0 for no effect and ±100 for the full control effect; nearly all actives have a fitted effect of over 60% in size
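Potencies derive from concentration-effect curves fitted to normalized luminescence (CellTiter-Glo) of KB-V1 cells treated for 72 h at 37 degrees C in phenol-red-free DMEM containing 10% FBS.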
HT1080 IDH1KD tx – qHTS for induction of synthetic lethality in tumor cells producing 2HG: qHTS for the HT-1080-IDH1KD cell line. Potency, µM (doses to about 46.1 µM), for the others: at the top dose activity, negative = toxicity, actives largely listed as cytotoxic. 360,000 compounds, 2% hits. HT-1080 IDH1 knockdown viability, ATP luminescence, 48 h. AID 686971, 2013;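 also: 0% = DMSO wells and -100% = cell-free medium wells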
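Knockdown cells (IDH1KD HT-1080) received compounds 2 h after plating at 750 cells/well and were kept 48 h at 37 °C in 5% FBS RPMI. A CellTiter-Glo luminescence read gave % activity for curve fitting.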
KB-3-1 tox – qHTS assay for MDR1-selective chemotherapeutics: Primary screen using the parental adenocarcinoma cell KB-3-1; Potency, µM (doses to about 46.1 µM), most hits filed as cytotoxic; 400,000 compounds, 1.4% hits; KB-3-1 viability, CellTiter-Glo ATP luminescence, 72 h; also: % is scaled to controls: 0 for no effect and ±100 for the full control effect; nearly all actives have a fitted effect of over 60% in size
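Cells are dispensed, compounds pinned in, plates held at 37 °C for 72 h, then CellTiter-Glo is added and luminescence read after 10 minutes. Cell line: parental KB-3-1 in phenol-red-free DMEM, 10% FBS.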
MCF10A rerep – A quantitative high throughput screen for small molecules that induce DNA re-replication in MCF 10a normal breast cells; AID 624296, 2012; MCF 10A DNA re-replication, Hoechst nuclear intensity, 48 h; Potency, µM (series often up to 46.1 µM), for inactives: at the highest dose activity, positive = re-replication, most hits filed as activators; 350,000 compounds, 2.9% hits; also: % of control where 0% means no effect; nearly all actives have a fitted effect of over 50% in size
SW480 rerep – A quantitative high throughput screen for small molecules that induce DNA re-replication in SW480 colon adenocarcinoma cells; SW480 DNA re-replication, Hoechst DNA content imaging, 48 h; Potency, µM (top dose mostly 46.1 µM), for the others: at the highest dose re-replication activation, usual class: activators; 340,000 compounds, 1.8% hits; AID 624297, 2012; also: % of control where 0% means no effect; nearly all actives have a fitted effect of over 55% in size
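SW480 cells exposed to compounds for 48 hr at 37 C, 5% CO2, then Hoechst-stained 40 min. Nuclear DNA content imaged by fluorescence scanning (405 nm excitation, 500-530 nm emission); re-replication scored as increased high-intensity nuclei.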
* = called active by the depositor; [ ] = another dose, or the depositor's remark. The list is not random: actives were taken first. Their share in the collection is about 8%. Calls follow the shape of the dose curve; as a rule, active = well fitted curve in the direction sought with a large enough effect; inconclusive = small, poorly fitted or top-dose-only effect, or another doubt; inactive = no such curve, though single readings can be large; an effect the other way counts as inactive or inconclusive. Potency is read from the fitted curve at half-maximal effect.

`COC(=O)c1ccc(NC(=O)c2nc(S(=O)(=O)Cc3cccc(C)c3)ncc2Cl)cc1` gave HT1080NT lethal 12µM*, KB-V1 MDR tox 9.2µM*, HT1080 IDH1KD tx 21µM*, KB-3-1 tox 15µM*, MCF10A rerep 11% and SW480 rerep inconclusive.
`O=c1c(Cl)c(Cl)cnn1Cc1ccc(F)cc1` gave HT1080NT lethal inconclusive, KB-V1 MDR tox inactive, HT1080 IDH1KD tx inconclusive, KB-3-1 tox inconclusive, MCF10A rerep 3.7µM* and SW480 rerep 6.5µM*.
For Cc1cc(C(=O)CSc2nc3ccccc3[nH]2)c(C)n1CC1CCCO1 (stereo not given) the results were HT1080NT lethal 1%, KB-V1 MDR tox 2.3µM*, HT1080 IDH1KD tx inconclusive, KB-3-1 tox 3.7µM*, MCF10A rerep inconclusive and SW480 rerep 0%.
Screening CCn1c2ccccc2c2cc(/C=C3\C=Cc4ccccc43)ccc21 returned KB-V1 MDR tox inactive and KB-3-1 tox inactive.
For O=C(c1ccc([N+](=O)[O-])o1)N1CCN(c2nc3c(Cl)cccc3s2)CC1 the results were HT1080NT lethal -1%, KB-V1 MDR tox inconclusive, HT1080 IDH1KD tx -10%, KB-3-1 tox inconclusive, MCF10A rerep 7.3µM* and SW480 rerep inconclusive.
For Cc1cc(C(=O)N/N=C/c2ccco2)c2ccccc2n1 the results were HT1080NT lethal -15%, KB-V1 MDR tox inactive, HT1080 IDH1KD tx -24%, KB-3-1 tox inactive, MCF10A rerep inconclusive and SW480 rerep inconclusive.
Screening CCS(=O)(=O)Nc1ccc(C2=NN(C(=S)Nc3ccccc3)C(c3ccco3)C2)cc1 (stereo not given) returned HT1080NT lethal -24%, KB-V1 MDR tox 13µM*, HT1080 IDH1KD tx inconclusive, KB-3-1 tox inactive, MCF10A rerep 22% and SW480 rerep inconclusive.
Cc1ccc(C(=O)N/C(=C\c2cccs2)C(=O)NCCCN2CCOCC2)cc1 was read as HT1080NT lethal -11%, KB-V1 MDR tox inactive, HT1080 IDH1KD tx -1%, KB-3-1 tox inactive, MCF10A rerep -15% and SW480 rerep 0%.
`CC1CCCN(c2nc3c(-c4ccc(Cl)cc4)nnn3c3ccccc23)C1` (stereo not given) gave KB-V1 MDR tox inactive and KB-3-1 tox inactive.
CCC(=O)Nc1nc2ccccc2n1CCN1CCOCC1 was read as HT1080NT lethal 9%, KB-V1 MDR tox inconclusive, HT1080 IDH1KD tx 22%, KB-3-1 tox inconclusive, MCF10A rerep 0% and SW480 rerep 2%.
For CC1(C)CC2(CC(c3ccccc3F)c3cc(Cl)c(O)cc3O2)NC(=S)N1 (stereo not given) the results were HT1080NT lethal inconclusive, KB-V1 MDR tox inconclusive, HT1080 IDH1KD tx inconclusive, KB-3-1 tox inactive, MCF10A rerep 4% and SW480 rerep 1%.
`O=C(CN(c1ccc(Br)cc1)S(=O)(=O)c1ccc(Cl)c([N+](=O)[O-])c1)NCCc1ccccc1` gave HT1080NT lethal 14%, KB-V1 MDR tox inactive, HT1080 IDH1KD tx 3%, KB-3-1 tox inactive, MCF10A rerep inconclusive and SW480 rerep -7%.
For COC(=O)c1c(NC(=O)/C=C/c2ccc3c(c2)OCO3)sc(C)c1C the results were HT1080NT lethal -18%, KB-V1 MDR tox inactive, HT1080 IDH1KD tx -3%, KB-3-1 tox inactive, MCF10A rerep inconclusive and SW480 rerep -5%.
Screening CCC(C(=O)NCc1ccccc1OC)n1nc(C)n2c(cc3sccc32)c1=O (stereo not given) returned KB-V1 MDR tox inactive and KB-3-1 tox inactive.
For O=C(C[N+]1(CC#Cc2ccccc2)CCCCC1)c1ccccc1 the results were HT1080NT lethal 2%, KB-V1 MDR tox inactive, HT1080 IDH1KD tx -7%, KB-3-1 tox inactive, MCF10A rerep -9% and SW480 rerep 3%.
`Cc1ccc(/C=C/C(=O)N2CCCC(C)C2)cc1` (stereo not given) gave HT1080NT lethal 17%, KB-V1 MDR tox 16µM*, HT1080 IDH1KD tx 10%, KB-3-1 tox inactive, MCF10A rerep inconclusive and SW480 rerep -42%.
`CCOC(=O)c1ccc(N(C(=O)c2ccccc2)c2ccccc2)cc1` gave KB-V1 MDR tox inactive and KB-3-1 tox inactive.
`CCc1ccc(S(=O)(=O)/N=C2/C=C(Sc3ncn[nH]3)C(=O)c3ccccc32)cc1` gave HT1080NT lethal 5.8µM*, KB-V1 MDR tox inactive, HT1080 IDH1KD tx 5.2µM*, KB-3-1 tox inactive, MCF10A rerep 3.3µM* and SW480 rerep 4.6µM*.
Screening C=C(C)C(=O)OC1(C(F)(F)F)Oc2cc(C)ccc2NC1=O (stereo not given) returned HT1080NT lethal inconclusive, KB-V1 MDR tox inactive, HT1080 IDH1KD tx inconclusive, KB-3-1 tox inactive, MCF10A rerep 16µM* and SW480 rerep inconclusive.
Screening Clc1ccc(C[n+]2cc(-c3ccccc3)n3c2CCCCC3)c(Cl)c1 returned HT1080NT lethal 15µM*, KB-V1 MDR tox inconclusive, HT1080 IDH1KD tx 16µM*, KB-3-1 tox 2.1µM*, MCF10A rerep 5% and SW480 rerep 0%.
For CCOC(=O)N1CCN(C(=O)CCCCn2c(=S)[nH]c3ccsc3c2=O)CC1 the results were HT1080NT lethal 3%, KB-V1 MDR tox inactive, HT1080 IDH1KD tx 1%, KB-3-1 tox inconclusive, MCF10A rerep -8% and SW480 rerep -4%.
Screening Clc1ccccc1-c1nc2ccccc2c2nc3ccccc3n12 returned HT1080NT lethal 6%, KB-V1 MDR tox 4.1µM*, HT1080 IDH1KD tx 0%, KB-3-1 tox inconclusive, MCF10A rerep 10% and SW480 rerep -8%.
For COc1ccc(C(=O)N2c3ccccc3C=CC2C#N)cc1 (stereo not given) the results were HT1080NT lethal -28%, KB-V1 MDR tox inactive, HT1080 IDH1KD tx -20%, KB-3-1 tox inactive, MCF10A rerep inconclusive and SW480 rerep inconclusive.
`CCOC(=O)CC(=O)CSc1nc(CC)c(C)cc1C#N` gave HT1080NT lethal 12%, KB-V1 MDR tox inactive, HT1080 IDH1KD tx 7%, KB-3-1 tox inactive, MCF10A rerep 0% and SW480 rerep 23µM*.
Screening CC(=O)c1cccc(S(=O)(=O)N2CCC(C(=O)O)CC2)c1 returned HT1080NT lethal 11%, KB-V1 MDR tox inactive, HT1080 IDH1KD tx 8%, KB-3-1 tox inactive, MCF10A rerep 3% and SW480 rerep 5%.
